From the supplement of paper PMC11732987, “Enantioselective OTUD7B fragment discovery through chemoproteomics screening and high-throughput optimisation” (Communications Chemistry, 2025)

Experiments:
Experiment in all cases: log2 ratio of Biotin-Ahx-Ub-VS probe labelling (fragment/DMSO); higher = less target engagement (more negative = stronger competition), active = hit call of the paper (q ≤ 0.05, log2 ratio ≤ -1)
Settings in all cases: compound concentration: 200 uM; treatment time: 3 h
USP9X = USP9X (UniProt Q93008)
Outline: (§1)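 HEK293T lysate (495 µg per sample, in Tris/CHAPS/IGEPAL buffer with protease inhibitors) was treated in triplicate with fragment at 200 µM or with DMSO for 3 h. It was then treated with Biotin-Ahx-Ub-VS (0.5 µM final) for 1 h. Labelled DUBs were NeutrAvidin-enriched, digested with LysC and trypsin, and run by diaPASEF LC-MS/MS. Spectronaut label-free quantities were global-median-normalised. Values are average log2 ratios fragment/DMSO by unpaired t-test, using proteins with ≥2 unique peptides.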

UniProt O00487 = target: UniProt O00487
Outline: as §1

UniProt O00507 = target: UniProt O00507
Outline: as §1

UniProt P51784 = target: UniProt P51784
Outline: as §1

UniProt Q5T2D3 = target: T1, UniProt Q5T2D3
T1 sequence (whole entry): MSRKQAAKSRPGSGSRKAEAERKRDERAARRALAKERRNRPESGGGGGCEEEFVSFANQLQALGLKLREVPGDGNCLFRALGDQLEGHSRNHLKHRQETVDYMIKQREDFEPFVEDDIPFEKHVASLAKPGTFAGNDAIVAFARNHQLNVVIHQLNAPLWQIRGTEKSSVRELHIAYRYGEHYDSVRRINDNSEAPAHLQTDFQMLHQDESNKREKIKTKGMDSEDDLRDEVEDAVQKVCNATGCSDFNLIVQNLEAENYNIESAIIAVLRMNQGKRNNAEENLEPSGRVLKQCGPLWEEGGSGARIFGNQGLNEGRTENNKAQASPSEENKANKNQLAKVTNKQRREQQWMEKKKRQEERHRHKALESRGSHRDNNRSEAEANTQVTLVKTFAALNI
Outline: as §1

UniProt Q8TE49 = target: T2, UniProt Q8TE49
T2 sequence (whole entry): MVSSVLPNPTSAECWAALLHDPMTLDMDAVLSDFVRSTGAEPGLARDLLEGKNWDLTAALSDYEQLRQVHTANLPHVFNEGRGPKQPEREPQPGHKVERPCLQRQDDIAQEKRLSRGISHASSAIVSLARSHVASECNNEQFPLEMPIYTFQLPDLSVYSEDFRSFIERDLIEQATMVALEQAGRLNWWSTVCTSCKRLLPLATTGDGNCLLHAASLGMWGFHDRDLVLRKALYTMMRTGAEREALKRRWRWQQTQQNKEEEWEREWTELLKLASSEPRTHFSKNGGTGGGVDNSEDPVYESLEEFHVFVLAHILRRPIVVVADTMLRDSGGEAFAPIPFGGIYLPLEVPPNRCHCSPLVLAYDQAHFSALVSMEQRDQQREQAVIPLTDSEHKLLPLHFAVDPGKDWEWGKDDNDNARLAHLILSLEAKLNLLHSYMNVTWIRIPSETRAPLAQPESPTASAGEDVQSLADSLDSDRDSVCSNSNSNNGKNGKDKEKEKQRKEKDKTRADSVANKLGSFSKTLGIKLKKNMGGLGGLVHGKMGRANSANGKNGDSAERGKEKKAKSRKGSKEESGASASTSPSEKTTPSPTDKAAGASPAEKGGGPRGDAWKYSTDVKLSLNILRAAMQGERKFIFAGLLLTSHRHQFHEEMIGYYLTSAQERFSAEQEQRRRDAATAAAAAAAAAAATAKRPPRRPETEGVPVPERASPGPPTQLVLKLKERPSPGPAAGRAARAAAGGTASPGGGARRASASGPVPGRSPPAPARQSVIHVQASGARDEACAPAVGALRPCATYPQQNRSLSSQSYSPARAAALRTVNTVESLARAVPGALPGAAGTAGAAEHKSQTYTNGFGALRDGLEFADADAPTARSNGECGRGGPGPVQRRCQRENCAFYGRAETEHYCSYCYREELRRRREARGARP
Outline: as §1

UniProt Q9P2H5 = target: T3, UniProt Q9P2H5
T3 sequence (whole entry): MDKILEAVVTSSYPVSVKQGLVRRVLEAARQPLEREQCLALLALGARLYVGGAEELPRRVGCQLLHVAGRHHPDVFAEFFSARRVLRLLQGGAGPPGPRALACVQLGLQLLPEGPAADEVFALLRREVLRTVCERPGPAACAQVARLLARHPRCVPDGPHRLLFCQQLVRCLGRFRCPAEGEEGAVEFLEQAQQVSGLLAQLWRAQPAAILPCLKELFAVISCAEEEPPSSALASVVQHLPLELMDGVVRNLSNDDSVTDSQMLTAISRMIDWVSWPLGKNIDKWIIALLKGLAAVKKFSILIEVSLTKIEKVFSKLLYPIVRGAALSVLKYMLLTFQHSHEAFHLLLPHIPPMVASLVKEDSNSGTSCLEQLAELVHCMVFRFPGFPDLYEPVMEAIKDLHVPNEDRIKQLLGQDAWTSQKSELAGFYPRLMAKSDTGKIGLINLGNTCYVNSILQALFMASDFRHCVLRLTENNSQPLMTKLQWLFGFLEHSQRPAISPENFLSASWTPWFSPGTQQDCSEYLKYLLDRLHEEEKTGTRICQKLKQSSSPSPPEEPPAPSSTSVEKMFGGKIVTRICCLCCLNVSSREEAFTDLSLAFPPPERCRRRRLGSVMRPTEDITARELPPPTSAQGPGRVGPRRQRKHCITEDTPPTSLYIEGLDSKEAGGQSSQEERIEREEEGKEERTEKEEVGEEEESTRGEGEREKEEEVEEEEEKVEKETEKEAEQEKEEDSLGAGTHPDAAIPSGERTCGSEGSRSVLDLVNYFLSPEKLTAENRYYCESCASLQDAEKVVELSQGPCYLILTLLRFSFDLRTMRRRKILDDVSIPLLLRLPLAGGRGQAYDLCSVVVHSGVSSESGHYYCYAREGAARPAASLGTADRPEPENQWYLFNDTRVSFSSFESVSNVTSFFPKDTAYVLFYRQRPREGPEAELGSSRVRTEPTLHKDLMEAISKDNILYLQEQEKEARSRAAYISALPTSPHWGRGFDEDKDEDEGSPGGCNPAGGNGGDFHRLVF
Outline: as §1

UniProt Q9UGI0 = target: T4, UniProt Q9UGI0
T4 sequence (whole entry): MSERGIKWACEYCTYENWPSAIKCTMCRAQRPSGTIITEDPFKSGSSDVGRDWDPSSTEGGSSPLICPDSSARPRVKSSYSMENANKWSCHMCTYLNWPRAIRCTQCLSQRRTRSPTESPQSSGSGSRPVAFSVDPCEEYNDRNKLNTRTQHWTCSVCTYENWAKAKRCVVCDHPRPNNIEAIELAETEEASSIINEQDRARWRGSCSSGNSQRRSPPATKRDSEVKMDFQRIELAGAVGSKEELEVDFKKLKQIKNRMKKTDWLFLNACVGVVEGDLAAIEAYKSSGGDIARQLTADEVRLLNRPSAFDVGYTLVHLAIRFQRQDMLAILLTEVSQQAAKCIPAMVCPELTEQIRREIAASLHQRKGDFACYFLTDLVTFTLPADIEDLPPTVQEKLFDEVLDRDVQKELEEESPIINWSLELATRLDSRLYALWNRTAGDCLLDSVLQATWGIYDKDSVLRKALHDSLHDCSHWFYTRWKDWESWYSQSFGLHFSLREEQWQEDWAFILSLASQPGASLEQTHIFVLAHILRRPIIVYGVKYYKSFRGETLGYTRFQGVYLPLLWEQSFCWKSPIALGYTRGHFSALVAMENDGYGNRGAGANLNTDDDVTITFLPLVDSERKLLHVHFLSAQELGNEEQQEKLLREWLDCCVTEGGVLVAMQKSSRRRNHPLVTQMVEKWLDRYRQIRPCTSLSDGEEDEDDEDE
Outline: as §1

YOD1 = target: T5, YOD1 (UniProt Q5VVQ6)
T5 sequence (whole entry): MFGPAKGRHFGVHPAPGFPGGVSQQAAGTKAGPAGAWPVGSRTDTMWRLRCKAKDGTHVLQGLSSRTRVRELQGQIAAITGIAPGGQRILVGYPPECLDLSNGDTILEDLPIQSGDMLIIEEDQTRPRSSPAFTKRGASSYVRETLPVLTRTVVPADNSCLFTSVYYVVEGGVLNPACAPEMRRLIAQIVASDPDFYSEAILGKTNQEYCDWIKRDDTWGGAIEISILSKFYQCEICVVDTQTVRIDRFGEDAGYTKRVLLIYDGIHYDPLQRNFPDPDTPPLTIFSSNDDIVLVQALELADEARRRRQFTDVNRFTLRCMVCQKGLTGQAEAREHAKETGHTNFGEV
Outline: as §1

Measured: log2 ratio of Biotin-Ahx-Ub-VS probe labelling

Chain of UniProt P51784 (P51784 whole entry): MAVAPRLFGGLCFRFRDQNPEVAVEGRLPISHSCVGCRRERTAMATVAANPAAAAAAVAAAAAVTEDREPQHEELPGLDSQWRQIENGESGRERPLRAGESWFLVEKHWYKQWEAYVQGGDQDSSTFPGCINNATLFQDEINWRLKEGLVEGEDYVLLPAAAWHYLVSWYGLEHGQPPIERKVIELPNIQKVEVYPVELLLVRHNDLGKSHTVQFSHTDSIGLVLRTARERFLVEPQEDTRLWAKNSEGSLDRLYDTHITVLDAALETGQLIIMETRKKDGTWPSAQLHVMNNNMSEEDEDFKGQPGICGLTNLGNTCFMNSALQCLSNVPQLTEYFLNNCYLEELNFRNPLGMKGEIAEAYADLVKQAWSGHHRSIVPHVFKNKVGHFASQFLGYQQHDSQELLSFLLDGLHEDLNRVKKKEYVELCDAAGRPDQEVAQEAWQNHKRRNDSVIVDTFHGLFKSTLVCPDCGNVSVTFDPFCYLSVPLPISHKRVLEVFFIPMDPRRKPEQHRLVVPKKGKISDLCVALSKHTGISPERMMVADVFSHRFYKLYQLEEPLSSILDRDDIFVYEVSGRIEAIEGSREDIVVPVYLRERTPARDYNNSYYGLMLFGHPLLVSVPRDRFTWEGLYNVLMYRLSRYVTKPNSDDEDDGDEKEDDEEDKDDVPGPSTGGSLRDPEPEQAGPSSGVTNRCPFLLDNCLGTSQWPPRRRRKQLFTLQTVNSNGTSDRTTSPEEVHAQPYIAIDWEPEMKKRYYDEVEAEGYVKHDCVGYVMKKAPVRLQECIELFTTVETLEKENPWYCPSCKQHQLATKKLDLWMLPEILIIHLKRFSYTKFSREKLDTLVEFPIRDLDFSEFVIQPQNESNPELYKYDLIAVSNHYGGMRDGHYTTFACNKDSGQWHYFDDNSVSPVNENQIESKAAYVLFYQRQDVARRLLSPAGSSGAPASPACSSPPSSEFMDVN
Chain of UniProt O00507 (O00507 whole entry): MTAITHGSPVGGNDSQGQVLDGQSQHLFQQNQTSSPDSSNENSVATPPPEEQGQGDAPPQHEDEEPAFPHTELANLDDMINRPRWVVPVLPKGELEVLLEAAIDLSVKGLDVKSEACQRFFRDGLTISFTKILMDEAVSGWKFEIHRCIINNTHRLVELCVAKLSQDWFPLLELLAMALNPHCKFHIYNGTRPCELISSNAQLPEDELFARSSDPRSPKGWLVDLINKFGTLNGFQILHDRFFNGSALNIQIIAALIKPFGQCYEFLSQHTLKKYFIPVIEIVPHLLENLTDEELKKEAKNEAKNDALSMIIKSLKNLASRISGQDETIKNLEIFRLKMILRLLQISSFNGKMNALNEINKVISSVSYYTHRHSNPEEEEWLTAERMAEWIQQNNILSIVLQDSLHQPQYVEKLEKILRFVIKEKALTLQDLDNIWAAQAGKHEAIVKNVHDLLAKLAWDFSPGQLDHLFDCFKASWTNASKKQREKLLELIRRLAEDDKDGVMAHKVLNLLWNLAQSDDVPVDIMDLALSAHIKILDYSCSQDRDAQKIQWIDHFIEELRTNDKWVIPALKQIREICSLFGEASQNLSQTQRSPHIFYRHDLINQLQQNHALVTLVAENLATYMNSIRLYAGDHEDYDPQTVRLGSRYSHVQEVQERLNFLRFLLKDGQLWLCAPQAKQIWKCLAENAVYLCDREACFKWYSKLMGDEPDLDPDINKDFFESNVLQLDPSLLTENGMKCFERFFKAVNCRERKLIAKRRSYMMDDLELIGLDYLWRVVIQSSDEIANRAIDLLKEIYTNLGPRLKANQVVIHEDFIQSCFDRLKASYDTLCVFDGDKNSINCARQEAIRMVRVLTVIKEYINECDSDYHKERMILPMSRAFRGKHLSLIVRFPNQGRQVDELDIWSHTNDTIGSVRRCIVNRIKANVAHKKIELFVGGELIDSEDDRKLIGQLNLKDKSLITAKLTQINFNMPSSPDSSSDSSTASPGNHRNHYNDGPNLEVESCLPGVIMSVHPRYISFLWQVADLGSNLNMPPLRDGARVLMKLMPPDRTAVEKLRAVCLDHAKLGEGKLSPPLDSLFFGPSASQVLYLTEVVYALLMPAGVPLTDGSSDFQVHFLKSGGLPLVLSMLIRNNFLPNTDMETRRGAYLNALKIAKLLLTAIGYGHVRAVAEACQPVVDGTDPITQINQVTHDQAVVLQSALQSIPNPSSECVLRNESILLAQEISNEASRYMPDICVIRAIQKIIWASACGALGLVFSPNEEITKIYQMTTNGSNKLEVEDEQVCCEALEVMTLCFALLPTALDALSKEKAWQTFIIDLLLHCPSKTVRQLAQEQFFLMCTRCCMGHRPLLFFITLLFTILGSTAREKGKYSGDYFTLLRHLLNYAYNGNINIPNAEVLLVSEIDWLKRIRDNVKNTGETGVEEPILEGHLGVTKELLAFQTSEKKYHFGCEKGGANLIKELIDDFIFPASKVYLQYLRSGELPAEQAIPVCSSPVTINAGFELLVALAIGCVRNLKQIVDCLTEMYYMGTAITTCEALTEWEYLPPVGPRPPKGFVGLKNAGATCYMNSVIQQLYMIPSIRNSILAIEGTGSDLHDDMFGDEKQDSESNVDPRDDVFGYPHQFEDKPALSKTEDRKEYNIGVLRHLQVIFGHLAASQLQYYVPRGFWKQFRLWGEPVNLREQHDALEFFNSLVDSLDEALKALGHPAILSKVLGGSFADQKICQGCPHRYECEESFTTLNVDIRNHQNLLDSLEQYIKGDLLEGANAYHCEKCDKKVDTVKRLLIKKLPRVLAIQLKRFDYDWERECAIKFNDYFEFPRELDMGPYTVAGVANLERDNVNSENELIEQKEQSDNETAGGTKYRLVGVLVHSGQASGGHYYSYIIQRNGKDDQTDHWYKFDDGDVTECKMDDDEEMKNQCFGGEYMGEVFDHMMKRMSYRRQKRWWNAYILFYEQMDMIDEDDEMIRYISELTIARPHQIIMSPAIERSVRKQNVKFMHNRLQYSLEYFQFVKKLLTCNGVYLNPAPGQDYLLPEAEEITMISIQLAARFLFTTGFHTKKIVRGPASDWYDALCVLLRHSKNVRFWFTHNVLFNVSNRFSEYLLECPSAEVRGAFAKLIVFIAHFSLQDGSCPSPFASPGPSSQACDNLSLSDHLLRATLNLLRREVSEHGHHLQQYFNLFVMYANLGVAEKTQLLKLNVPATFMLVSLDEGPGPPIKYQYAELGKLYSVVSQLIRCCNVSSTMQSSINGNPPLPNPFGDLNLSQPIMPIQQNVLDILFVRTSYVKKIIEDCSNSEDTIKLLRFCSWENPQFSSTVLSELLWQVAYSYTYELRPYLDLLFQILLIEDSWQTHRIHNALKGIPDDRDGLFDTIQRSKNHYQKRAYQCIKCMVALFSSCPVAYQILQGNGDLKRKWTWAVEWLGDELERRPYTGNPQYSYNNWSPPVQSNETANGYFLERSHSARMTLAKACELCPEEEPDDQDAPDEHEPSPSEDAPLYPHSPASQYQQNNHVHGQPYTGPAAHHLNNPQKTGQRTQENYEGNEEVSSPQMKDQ
Chain of UniProt O00487 (O00487 whole entry): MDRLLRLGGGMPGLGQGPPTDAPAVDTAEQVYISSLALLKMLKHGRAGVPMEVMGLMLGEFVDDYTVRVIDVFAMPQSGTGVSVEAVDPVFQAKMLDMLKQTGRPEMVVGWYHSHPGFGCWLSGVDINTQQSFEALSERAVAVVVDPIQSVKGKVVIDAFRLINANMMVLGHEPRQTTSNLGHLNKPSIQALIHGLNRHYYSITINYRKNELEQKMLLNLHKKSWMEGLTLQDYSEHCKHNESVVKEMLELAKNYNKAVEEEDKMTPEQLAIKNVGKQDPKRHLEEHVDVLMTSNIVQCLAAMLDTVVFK

N#Cc1cnn(-c2ccccc2)c1NC(=O)CCl
inactive: USP9X -0.317 | UniProt O00487 -0.0605 | UniProt O00507 -0.331 | UniProt P51784 -0.12 | UniProt Q5T2D3 -0.209 | UniProt Q9P2H5 -0.407 | YOD1 -0.327
active: UniProt Q8TE49 -1.4 | UniProt Q9UGI0 -1.04
